Reference: PubChem BioAssay AID372 (MTDP, 2006)
The whole screen tested about 100,000 compounds, of which about 770 (0.77%) were called active. The sample as a whole holds a higher share of actives than the screen did. Values without a mark were called inactive. Cut-off read from the data, not from the text of the source: active = inhibition above about 50%; inactive = the rest.

The molecules below were run against Gag-Pol polyprotein (Human immunodeficiency virus type 1 group M subtype B (isolate HXB2)) (UniProt P04585) (assay: RNase H inhibition, HIV 1 Gag Pol polyprotein, FRET biochemical assay, screening (AID 372)). Conditions: HIV-1 RT RNase H, FRET RNA/DNA substrate fluorescence; at 10 µM; active compounds read high.

SMILES | inhibition
Nc1nonc1C(=Nc1ccccc1)NOCc1ccc(Cl)cc1Cl | 32%
Br/C(=C\c1ccccc1)C1Nc2cccc3cccc(c23)N1 | 21%
Cc1ccc2nc(-c3ccc(NC(=S)NC(=O)c4ccccc4Cl)cc3)sc2c1 | 8%
CCC1CCc2c(sc(NC(=O)CCC(=O)O)c2C#N)C1 (configuration not stated) | 2%
Cc1cc2nn(-c3ccccc3)nc2cc1NC(=O)/C=C/c1ccc(Cl)cc1 | 54% (active)
O=[N+]([O-])c1ccc(-c2nnc(-c3ccco3)o2)c(Cl)c1 | 8%
O=C1NC(=S)S/C1=C\c1cc([N+](=O)[O-])ccc1OCCOc1ccccc1Cl | 55% (active)
CCOc1cc(/C=C(\C#N)c2ccc([N+](=O)[O-])cc2)ccc1O | 8%
Cc1ccc(CSCCNC(=O)CN(c2cccc(C)c2)S(C)(=O)=O)cc1 | 18%
CCOC(=O)C1=C(C)N=c2s/c(=C/c3ccc(-c4cccc(Cl)c4)o3)c(=O)n2C1c1ccc(OC)c(OC)c1 (configuration not stated) | 52% (active)
CCC(C)OC(=O)C1=C(C)NC2=C(C(=O)CC(c3ccc(Cl)cc3)C2)C1c1ccc(OC(C)=O)cc1 (configuration not stated) | 11%
Cc1ccc([N+](=O)[O-])cc1/C=C1/SC(=S)N(c2cccc(C(F)(F)F)c2)C1=O | 5%
Cc1ccc2c(c1)N(C(=O)CN1C(=O)c3ccccc3C1=O)C(C)(C)c1ssc(=S)c1-2 | 10%
Cc1ccc(NC(=O)c2c(NC(=O)c3ccc([N+](=O)[O-])cc3)sc3c2CCCC3)cc1 | 0%
CC(C)(C)c1cc(CCC(=O)NCCO)cc(C(C)(C)C)c1O | 0%
Cc1cc(/C=C2/C(=O)NC(=O)N(Cc3ccco3)C2=O)c(C)n1-c1ccc(Cl)cc1 | 12%
S=C(NCc1ccco1)NC1CCCC1 | 6%
O=C(N/N=C/c1sc2ccccc2c1Cl)c1ccncc1 | 16%
CCOC(=O)C1=C(C)N=c2s/c(=C\c3cccc(OCc4ccccc4Cl)c3)c(=O)n2C1c1ccc(Cl)cc1 (configuration not stated) | 11%
CCOc1ccccc1OCCCOc1c(C)cc(C)cc1Cl | 52% (active)
CCCC(C)C(=O)Nc1cccc(C)c1C (configuration not stated) | 10%

SMILES | inhibition
Cc1cccc(-c2nc3cc(NC(=O)c4sc5ccccc5c4Cl)ccc3o2)c1 | 37%
Cc1cc2nn(-c3ccccc3)nc2cc1NC(=O)c1ccc([N+](=O)[O-])cc1Cl | 22%
O=C(Nc1ccc2oc(-c3cccc(I)c3)nc2c1)c1ccc2c(c1)OCCO2 | 56% (active)
O=C1C2C3C=CC(C3)C2C(=O)N1/N=C/c1ccccc1I (configuration not stated) | 0%
CCOC(=O)c1c(C)[nH]c(/C=C(/C#N)C(N)=NCc2ccccc2)c1O | 11%
O=C(c1cccc(F)c1)N1CCN(C(=O)c2cccs2)CC1 | 7%
O=c1/c(=C/c2ccc(-c3ccccc3)o2)sc2nc3ccccc3n12 | 9%
CC1=NN(c2ccc(S(N)(=O)=O)cc2)C(=O)/C1=C\c1cccc([N+](=O)[O-])c1 | 12%
COc1ccc(/C=C/C(=O)c2ccc(I)cc2)cc1 | 8%
O=C1NC(=O)N(c2ccccc2)C(=O)/C1=C\c1ccc(-c2ccc([N+](=O)[O-])cc2)o1 | 7%
O=C1C=CC(=NS(=O)(=O)c2cc(Cl)ccc2Cl)C=C1 | 46%
Cc1ccc(-c2nc3ccccc3s2)cc1NC(=O)COc1ccc(Cl)cc1 | 69% (active)
CCc1ccccc1NC(=O)CSCc1ccccc1Cl | 20%
CC(=O)C1C(=O)C=C(c2cccs2)CC1c1ccccc1 (configuration not stated) | 0%
COc1ccc(C(=O)NC(=S)Nc2ccc(-c3nc4ccc(C)cc4o3)cc2)cc1 | 12%
CC(C(=O)O)n1c(O)c(/C=C2/C=Nc3ccccc32)sc1=S (configuration not stated) | 4%
O=C(NCCN1CCOCC1)c1cc2nc(-c3ccc(Cl)cc3)cc(C(F)(F)F)n2n1 | 0%
COc1cccc(C(=O)Nc2ccc(-c3ccc(NC(=O)c4cccc(OC)c4)cc3)cc2)c1 | 2%
COc1ccc(-n2nnnc2C(=Cc2ccc(N(C)C)cc2)c2nnnn2-c2ccc(OC)cc2)cc1 | 9%
COc1ccccc1NC(=O)C(=O)NCc1ccc(C)cc1 | 57% (active)
Cc1nn(CC(=O)Nc2ccc(Cl)cc2Cl)c(C)c1[N+](=O)[O-] | 0%

SMILES | inhibition
O=c1oc2ccccc2cc1-c1nn(-c2ccccc2)cc1/C=N/O | 21%
C=C(C)c1cccc(C(C)(C)NC(=O)NCc2ccco2)c1 | 9%
Cc1ccc(Sc2ccc(/C=C(\C#N)C(=O)NCc3ccccc3)o2)cc1 | 50% (active)
Cc1cc(C)c(OCCCCN2CCC(C)CC2)c(C)c1 | 10%
O=C(NN1C(=O)/C(=C/c2ccc(O)c(O)c2)SC1=S)c1ccccc1Br | 50% (active)
COc1cc(/C=C2\SC(=S)N(C3CCCCC3)C2=O)ccc1O | 8%
CCOc1cc(/C=C2\C(=O)NC(=O)N(c3ccc(Cl)cc3)C2=O)cc(Cl)c1OCC | 0%
COc1ccc(C2(CNS(=O)(=O)c3ccccc3)CCCC2)cc1OC | 0%
c1ccc(CN2CCN(Cc3ccncc3)CC2)nc1 | 3%
O=C(COc1ccc([N+](=O)[O-])cc1)Nc1ccc2oc(-c3ccc(Br)cc3)nc2c1 | 14%
CC(=O)c1cccc(NC(=O)/C(=C/c2ccc(Br)cc2)NC(=O)c2ccccc2)c1 | 6%
Cc1ccc(N2C(=O)C3C4C=CC(O4)C3C2=O)c(C)c1 (configuration not stated) | 5%
Cc1cccc(N2C(=O)NC(=O)/C(=C\c3ccc(Oc4ccc([N+](=O)[O-])cn4)cc3)C2=O)c1 | 13%
O=C(O)c1ccc(-c2ccc(/C=N/N3C(=O)C4C5C=CC(CC5)C4C3=O)o2)cc1 (configuration not stated) | 2%
Cc1ccc(NS(=O)(=O)c2cc(Cl)ccc2Cl)c(Br)c1 | 51% (active)
CC(C)(C)c1cc(CCC(=O)NCCN2C(=O)c3ccccc3C2=O)cc(C(C)(C)C)c1O | 2%
COC(=O)C1=C(C)NC(=S)NC1c1cc(Br)ccc1OCc1ccccc1 (configuration not stated) | 11%
O=C1C=C/C(=N\S(=O)(=O)c2ccccc2)C=C1Cl | 19%
COc1ccc(OC)c(/C=C/C(=O)c2c(-c3ccccc3)c3cc(Br)ccc3[nH]c2=O)c1 | 37%
O=C(c1ccc(I)cc1)N1CCOCC1 | 0%
O=C1/C(=C\c2ccc(O)c(O)c2)SC(=S)N1c1cccc2ccccc12 | 72% (active)

SMILES | inhibition
COc1cc(/C=C2\SC(N)=NC2=O)ccc1OCc1cccc2ccccc12 | 52% (active)
Cc1c(Cl)cccc1-c1ccc(/C=N/N=C2\NC(=O)CS2)o1 | 55% (active)
COc1ccc(OCC(=O)N/N=C/c2ccc(OC)c(Br)c2)cc1 | 2%
COc1ccc(C2NC(=O)NC(C)=C2C(=O)OCC(Cl)(Cl)Cl)cc1OC (configuration not stated) | 2%
CCOC(=O)Cc1csc(N/N=C\c2c(Cl)ccc(Cl)c2Cl)n1 | 20%
Cc1cc(OCC(N)=O)ccc1Cl | 0%
CCCOC(=O)c1c(NC(=O)Cc2ccc(OC)cc2)sc2c1CCCC2 | 40%
Cc1ccccc1-n1c(O)c(C=NCc2ccccc2F)c(=O)[nH]c1=O | 9%
Cc1cc(/C=C2\C(=O)NC(=S)N(c3cccc(Cl)c3)C2=O)c(C)n1-c1ccc(Cl)cc1 | 40%
C=CCOC(=O)C1=C(C)NC2=C(C(=O)CCC2)C1c1ccc(OCc2ccccc2)c(OC)c1 (configuration not stated) | 15%
CCOc1cc(C=O)cc(Cl)c1OCc1ccc([N+](=O)[O-])cc1 | 54% (active)
Cc1ccc(NC(=O)c2ccc(Cl)c(Cl)c2)c([N+](=O)[O-])c1 | 1%
O=C1S/C(=C/c2cccc(Br)c2)C(=O)N1c1ccccc1 | 12%
COc1cccc(N2C(=O)/C(=C/c3ccc([N+](=O)[O-])cc3)SC2=S)c1 | 7%
Cc1cccc(N2C(=O)c3ccc(-c4nc5ccccc5c(=O)o4)cc3C2=O)c1C | 10%
Cc1ccc2nc(-c3ccc(NC(=O)c4ccc5ccccc5c4)cc3)oc2c1 | 59% (active)
Cc1nc2sccn2c1-c1csc(Nc2ccc(O)cc2)n1 | 12%
COc1ccc(C2CC(=O)C3=C(C2)NC(C)=C(C(=O)OC2CCCC2)C3c2ccc3c(c2)OCO3)cc1 (configuration not stated) | 3%
COc1cc(/C=N/N2C(=O)c3cccc4cccc(c34)C2=O)cc(I)c1O | 13%
